Data reported in PubChem BioAssay AID1508600 (Functional Genomics Laboratory (NCATS/FGL), 2020).
In all, about 53,000 sequences went through this assay and about 3,700 (7%) were called active.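 Rule for the calls: active = gene knockdowns whose robust z-score for IL-1 alpha signal is at least 2 or at most -2, so actives lie on both sides; inactive = the rest.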 Only a selection was taken, and actives are over-represented in it overall.

Test: Components of the Cytosolic LPS Sensing Pathway: Gene Identification via Genome-wide siRNA Screen;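 note: robust z of the log signal after scaling to non-targeting control siRNA wells of the plate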
Settings: RAW264.7 macrophages, IL-1a HTRF, actives lie on both sides, screened at 100 nM (by protocol), cells primed 5 h with Pam3CSK4 first
How it was run: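 Supernatant IL-1a by HTRF from RAW264.7 cells primed with Pam3CSK4 (5 hours) and transfected with LipidA (24 hour) after 48h siRNA knockdown at 100 nM; cell viability checked with CellTiter-Glo.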
For GGGAGAUUGCAUUUGGAGCTT against Olfr678, the z-score was 0.317 (inactive). For GGAUUGUGCAGAGCAUCUGTT against Card14, the z-score was -1.45 (inactive). In the case of GGAAAAGUCCCGUAUGGAGTT against Gcc1, the z-score is reported as -3.14 (active). For GCUCCUAAUGGAAAGAACGTT against Pla2g4d, the z-score was 0.0914 (inactive). For GGGAAGAGAAUGAGAUAAATT against F7, the z-score was 3.22 (active). With GGAAUUCUUAGCCAAUGCCTT against Gas2l1 the z-score was 0.396 (inactive). In the case of GGAUCAUUCGGACAAAAGUTT against Pax5, the z-score is reported as -1.31 (inactive). In the case of GCCACAGAGCUAGACUGUCTT against Wdr86, the z-score is reported as 0.241 (inactive). With CCAGUCUUAUCUGUAGAAGTT against Obox1 the z-score was -1.69 (inactive). With GGCAUGAUGAUAUUUGAAATT against Glrp1 the z-score was -0.142 (inactive). For GGAUGAUCUUGGUGUACACTT against Tmem91, the z-score was 3.04 (active). For GGGCUAGAGGAAAACGAAATT against Crot, the z-score was 1.64 (inactive). In the case of CCUGCUUAUUUAUGUACGATT against Tob2, the z-score is reported as 1.27 (inactive). In the case of GCCUUCAAGCCAAAGAUAGTT against Lin54, the z-score is reported as -0.582 (inactive). In the case of GGACAACUUUGAGGAGAUGTT against Tubg2, the z-score is reported as 3.23 (active). In the case of GCAGUAGUCUUGGAAUUAATT against Bhlhe41, the z-score is reported as 2.15 (active). With GGAAGAGAAGUUGUCCAAATT against Creld1 the z-score was 0.477 (inactive). In the case of GGAAUUCACAUUUGACUGUTT against Irx3os, the z-score is reported as 0.31 (inactive). For GCGCAUAUUUUAUCAACUCTT against Plcb3, the z-score was 0.38 (inactive). In the case of GGAAAGAGUCAUGGAAAUATT against Supt16, the z-score is reported as 0.55 (inactive). In the case of GGAAGCUGAAGGUUUGCCATT against Wipi2, the z-score is reported as -0.529 (inactive). For CCCGGUUAGCCUUUGAUUGTT against Lamc3, the z-score was 0.576 (inactive). With GUACUAGCUAAUUGGGCCATT against Speer4b the z-score was 0.651 (inactive). With CCUCAUAUAUCCCUAAUUATT against Camk1g the z-score was -0.982 (inactive). For CCUGCAUACGAAGUACAUATT against Bsg, the z-score was 2.75 (active). With GGACCUUUUUUGUUCAAAATT against Rasd1 the z-score was 0.157 (inactive). With GCAUUAUACCUGUCAAGUUTT against Klk1b1 the z-score was 0.608 (inactive). In the case of GCAGCGGAGGGUCAAAGAATT against Pym1, the z-score is reported as 0.783 (inactive). With GGAUCUGUAUUGUAAACAATT against Pcmtd2 the z-score was 0.463 (inactive). For GGAGCAGAUGAGAUCCAAGTT against Cdc42se1, the z-score was -0.256 (inactive). In the case of GGUCUGGUGGAGUUGAGAATT against Ccdc80, the z-score is reported as -0.617 (inactive). In the case of GGUAUCUUUAGGUUUCUGGTT against Vmn2r37, the z-score is reported as 0.499 (inactive). In the case of GGUCUCUGGUAAGAAGAGCTT against Zfp276, the z-score is reported as 2.95 (active). In the case of GGCCAGAGACUGCCUGAUUTT against Acaa1b, the z-score is reported as 0.225 (inactive). In the case of CCUAUCUUCCUGAAUACAUTT against Aqp7, the z-score is reported as 2.71 (active). For GGCAAUGGCUUGGUCUUUUTT against Mapk6, the z-score was 0.0141 (inactive). For CCUACUCUCUAGAAAAGGATT against Olfr1006, the z-score was -1.76 (inactive). For GGCAUAUCUGAGGUGAAUCTT against Sec23b, the z-score was -1.57 (inactive). With GCAGGAUUGCAUAUAUCGGTT against Cspg5 the z-score was -0.672 (inactive). With GGCCUUAAAGAAACACAAGTT against Hnrnph2 the z-score was 2.3 (active). With GGGCACCACAGAAAGGAAUTT against Olfr376 the z-score was -0.525 (inactive). In the case of GGGUUGGUAUAGCUUUCAGTT against Zfp619, the z-score is reported as -0.948 (inactive). With GCUCUAGGAAUCCAAAUAUTT against 9930014A18Rik the z-score was 0.8 (inactive). With GGUGCAAACUAAAAAUCUUTT against Enc1 the z-score was 2.73 (active). In the case of GGUAGUCAUACAGAUAUGUTT against Hey2, the z-score is reported as 0.973 (inactive). With “GGUAUUUAGUAAACACCCATT against Edar” the z-score was 0.413 (inactive). In the case of GCACGAUCUUCCAAACCCUTT against Dhh, the z-score is reported as -1.25 (inactive). In the case of GCAGUUCUGGUUCUGUCUGTT against Nudcd3, the z-score is reported as -0.203 (inactive). With GGCCUAGUUCCAGUUAUGCTT against Olfr1093 the z-score was -1.41 (inactive). With GGCAAUGCACUUAUAACUCTT against Olfr118 the z-score was 0.389 (inactive). For CGUGCUCAUUUAGGUUAUATT against Zfp57, the z-score was 1.15 (inactive). For GGAGACUCUCACCUAUCAUTT against Doc2g, the z-score was -0.458 (inactive). With “GCACGGUAUCUCGAAGUCGTT against Spata18” the z-score was -0.785 (inactive). In the case of GCCGUAAGCUAGGAUCUGGTT against 1700065D16Rik, the z-score is reported as 0.787 (inactive). With GGUGGAAGAUGAGAAAGAGTT against Tmem139 the z-score was -1.21 (inactive). In the case of GCGAGCUUUAACCUUUCCATT against Olfr1028, the z-score is reported as -2.49 (active). For GGCCCUUUGAGUCGUUCCUTT against Batf3, the z-score was 2.6 (active). In the case of GUCUGUCAUUUGUGGAAAUTT against Olfr1495, the z-score is reported as -2.17 (active). For CGAAGUGAGAAUUGAAUUUTT against Zp2, the z-score was 1.51 (inactive). For GCCAAUCUGGUGAUACUUCTT against Vmn1r71, the z-score was -1.64 (inactive). With “GGUGUGCUCUGUAAAUCAUTT against Trappc2” the z-score was 0.656 (inactive). With GCAUAAGGAUAUAGCAUUATT against Ctla4 the z-score was -0.72 (inactive). In the case of CCCUCCAGAAAAACAGUUUTT against Znrd2, the z-score is reported as 0.284 (inactive). For CGCAGCUUUCUAUACUGGCTT against Ngf, the z-score was 2.41 (active). In the case of GGAAUCAGCUAAUGAUUUCTT against Tyw1, the z-score is reported as 0.819 (inactive). With CCAAAGUUCCCUUAGCCAUTT against Cntrob the z-score was 0.12 (inactive). In the case of CUUGGUGGAUGAAAGAUUCTT against Tdpoz2, the z-score is reported as -0.776 (inactive). With GCUUAACUAGUAUCCUAUGTT against Tas2r135 the z-score was -0.228 (inactive). With GGAUGUACGGAAGCGAUUCTT against Gmpr2 the z-score was 0.404 (inactive). With GCUUAUCGAAUUCUUCUCCTT against Cnpy2 the z-score was 0.417 (inactive). For GGAAAUGCGUCAAAAGACUTT against H2az1, the z-score was 0.04 (inactive). With GCUGGUGAUGACGUGUAUCTT against Slc32a1 the z-score was 0.357 (inactive). With GGAUGGUCUGCUAUUACAUTT against Phf7 the z-score was 0.832 (inactive). For GGAAACUGCAUUCAAGCCATT against Apod, the z-score was -0.191 (inactive). For GGGUAUGCAGAAGGGAACATT against Nrap, the z-score was 0.424 (inactive). With CGAAUUCAAAAAGCUAGAGTT against Gsto1 the z-score was 0.0531 (inactive). In the case of GCUGGAAAAGUGCUGUGGGTT against Sult1c1, the z-score is reported as -0.494 (inactive). In the case of GCAGUAAAUGUCCCAUCCGTT against Caskin1, the z-score is reported as -1.28 (inactive). In the case of GGGUUUUGAAACAUGCAGGTT against Cd44, the z-score is reported as -1.54 (inactive). For CCUUACCAAUGUUCAUUUATT against Skint7, the z-score was -0.32 (inactive). For GGUUUUUGAGUUUCUGAUUTT against Vps8, the z-score was 1.28 (inactive). In the case of GGCAAAAGAACAAGAAACUTT against Orc1, the z-score is reported as -2.09 (active). With GGACAAUUGGGCCAAACUGTT against Mpv17 the z-score was 0.103 (inactive). In the case of GGCCUGGGAAGUGAACAAATT against Faah, the z-score is reported as -0.721 (inactive). With GGAUAACCGUAUUAAUUUCTT against Gm2a the z-score was 0.709 (inactive). For “CCCUAUCAACUGAUCUUUUTT against Scml2”, the z-score was -0.732 (inactive). With GGUGGUCCAGAAUUUUGCATT against Cotl1 the z-score was 0.386 (inactive). For GGAAUCCUUUCCUAAAUUGTT against Lin9, the z-score was 0.745 (inactive). With GGCUAUUGAGCUCUUUGUCTT against Qpctl the z-score was -0.661 (inactive). For CGGACUUGUUUUUUAGUCUTT against Tnrc18, the z-score was 0.164 (inactive). With GGCAUUGAGAUGAAAUGAATT against 4933427E11Rik the z-score was -2.5 (active). For GGAUCUAUUCUCUCUGAUGTT against Prune2, the z-score was 1.03 (inactive). For GGAAAUCGAGGACUUAUACTT against Wnk4, the z-score was 3.54 (active). For GCCUCUCAUUAGCAGUCAATT against Fbxl15, the z-score was -1.92 (inactive). With GCUGUAACCAACAUACCUCTT against Inka1 the z-score was -0.91 (inactive). With GGGUUUCUUCGUGUCUAUUTT against Pth2r the z-score was 1.56 (inactive). For CCUACGUGAUAUCCUUUUATT against Vrk1, the z-score was 0.0128 (inactive). For GGAUUUUGUUCUUCAUCCATT against Nedd4, the z-score was -0.142 (inactive). For GCUACUAAGCACCUAGAGATT against Fxr2, the z-score was -0.932 (inactive). In the case of GGGAAACAAACAGAAGAACTT against Cfap65, the z-score is reported as -1.2 (inactive). With GGAAGAUACUAAUAGAGUATT against Enpep the z-score was -0.00304 (inactive). In the case of GGAAUUCAGUGAAUGUCAUTT against Gapvd1, the z-score is reported as -2.28 (active). For GGGAGGAAAUUAAAUUUCATT against Hif1an, the z-score was -0.223 (inactive). With GGAAGGUGCUAAAAAUAUATT against Pdhx the z-score was 0.23 (inactive). For GCUCUUACAUAGAACUUUGTT against Tpbg, the z-score was -0.218 (inactive). With GGAGCAGAAAGAAAUUUCCTT against Gpa33 the z-score was 0.48 (inactive). For GGGUGGAGAAAUUUUAAUGTT against Dse, the z-score was -0.22 (inactive).
